Source: PubChem BioAssay
Only some compounds are listed: those with a hit (about 3.5% of all), similar ones and a draw of the others.
Pf apPOL block: Pf-apPOL DNA polymerase inhibition; Recombinant Pf-apPOL, molecular beacon fluorescence, 1.5 h; inhibition, % at 10 µM; hit rate 0.25% among 210,000
mHTT CaM bind: mHTT-calmodulin interaction abrogation. P42858. AlphaScreen His-mHTT/GST-CaM binding, luminescence. inhibition, % at 15 µM. hit rate 3.6% among 190,000;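 also: 0% = both proteins with DMSO and 100% = one protein alone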
Numbers without * were called inactive. Rule as the data show it: active = inhibition above about 50%; inactive = the rest.

For O=C(Cn1[nH]c2c(cnc3ccc(F)cc32)c1=O)Nc1ccc(F)cc1 the results were Pf apPOL block -1 and mHTT CaM bind 4.
Screening Cc1ccc(C)c(S(=O)(=O)N=C2C=C(Nc3ccccc3)C(=O)c3ccccc32)c1 returned Pf apPOL block -3 and mHTT CaM bind 89*.
`O=[N+]([O-])c1cc(O)c2ncccc2c1` gave Pf apPOL block -186 and mHTT CaM bind 100*.
Screening Cc1ccc(S(=O)(=O)N=C2NC(=O)/C(=C/c3ccccn3)S2)cc1 returned Pf apPOL block 0 and mHTT CaM bind 5.
COc1ccc2c(c1)OC(=Cc1c(Cl)cccc1Cl)C2=O was read as Pf apPOL block -8 and mHTT CaM bind 4.
For COc1ccc(NC2=CC(=NS(=O)(=O)c3cc(C)ccc3C)c3ccccc3C2=O)cc1 the results were Pf apPOL block 7 and mHTT CaM bind 47.
For COc1nc(Nc2cc(Cl)ccc2OC)nc(OC)n1 the results were Pf apPOL block 2 and mHTT CaM bind -3.
`COc1ccc(OC)c(S(=O)(=O)NCCC2CCN(C(=O)c3ccc(C)cc3)CC2)c1` gave Pf apPOL block -6 and mHTT CaM bind 63*.
For CC(=O)N1CCN(c2nc3c(s2)CC(C(=O)Nc2cccc(C(C)(C)C)c2)CC3)CC1 (configuration not stated) the results were Pf apPOL block 2 and mHTT CaM bind 54*.
`Cc1[nH]c2ccccc2c1C(c1ccncc1)N1CCC(C)CC1` (configuration not stated) gave Pf apPOL block -4 and mHTT CaM bind 22.
`COc1ccc(S(=O)(=O)N2CCN(c3ccc(N4CCCC4)nn3)CC2)cc1Cl` gave Pf apPOL block -3 and mHTT CaM bind 72*.
CCN(CCC#N)c1ccc(N=Nc2ccc([N+](=O)[O-])cc2)cc1 was read as Pf apPOL block 0 and mHTT CaM bind 53*.
CC(=O)[C@]1(O)Cc2c(O)c3c(c(O)c2[C@@H](O[C@H]2C[C@H](N)[C@H](O)[C@H](C)O2)C1)C(=O)c1ccccc1C3=O was read as Pf apPOL block 50*.
`Cc1ccc(CNC(=O)CC2CCN(S(=O)(=O)c3c(C)noc3C)CC2)cc1` gave Pf apPOL block -3 and mHTT CaM bind -11.
Cc1nc(C2CCCN(Cc3cccc4[nH]ccc34)C2)n[nH]1 (configuration not stated) was read as Pf apPOL block -7 and mHTT CaM bind 18.
Screening Cc1ccc(-c2nc3cc(C)ccn3c2NC(=O)CCCCl)cc1 returned Pf apPOL block 6 and mHTT CaM bind 29.
CC(=Cc1ccccc1)C=C1SC(=S)N(C(CCC(=O)O)C(=O)O)C1=O (configuration not stated) was read as Pf apPOL block -142 and mHTT CaM bind 11.
C=CCNC(=O)c1oc2ccc(S(=O)(=O)N3CCCCCC3)cc2c1C was read as Pf apPOL block -10 and mHTT CaM bind -6.
For Nc1cccc(C(=O)Nc2ccccc2)c1 the results were Pf apPOL block -5 and mHTT CaM bind -2.
For CS(=O)(=O)N1CCN(C(=O)c2cc(-c3ccco3)[nH]n2)CC1 the results were Pf apPOL block 0 and mHTT CaM bind -9.
For Cc1ccc(CC(=O)NC2CCN(c3nnc4ccc(C(F)(F)F)cn34)CC2)cc1 the results were Pf apPOL block 0 and mHTT CaM bind -6.
Clc1cccc(CN2CCc3nc(N4CCN(c5ncccn5)CC4)ncc3C2)c1 was read as Pf apPOL block -6 and mHTT CaM bind 100*.
COc1cc(O)c(C(CCN2CCOCC2)c2ccc(N(C)C)cc2)c(OC)c1 (configuration not stated) was read as Pf apPOL block -7 and mHTT CaM bind 58*.
`CCN1C(=O)/C(=C\c2nc3ccccc3c(=O)n2CC)c2ccccc21` gave Pf apPOL block -8 and mHTT CaM bind 100*.
Screening CC(=O)NC(c1ccc2c(c1)OCO2)c1cc(Cl)c2cccnc2c1O (configuration not stated) returned Pf apPOL block -6 and mHTT CaM bind 100*.
Screening O=C(O)CCN1C(=O)C2C3CC(C2C1=O)C1C(c2ccc(O)cc2)c2sc(=O)[nH]c2SC31 (configuration not stated) returned Pf apPOL block 2 and mHTT CaM bind 10.
CCC(=O)N1CCc2c(c(C(=O)NCc3ccc(Cl)cc3)nn2C)C1 was read as Pf apPOL block -8 and mHTT CaM bind 81*.
For Nc1nc(NC(=O)C(Cl)(Cl)Cl)nn1-c1ccccc1 the results were Pf apPOL block 2 and mHTT CaM bind 85*.
For CSc1ccc(C=Nc2ccccn2)cc1 the results were mHTT CaM bind 0.
Screening CCOc1ccc(C(=O)N2CCCC3(C2)NC(=O)N(Cc2ccc(C)cc2)C3=O)cc1 (configuration not stated) returned Pf apPOL block -5 and mHTT CaM bind 0.
For COc1ccc(-c2ccc(/C=C3\C(=O)NN(c4ccc(C)c(Cl)c4)C3=O)o2)c([N+](=O)[O-])c1 the results were Pf apPOL block 2 and mHTT CaM bind 2.
For CCOc1ccccc1CNC(=O)c1ccc2[nH]c3c(c2c1)CN(C(C)=O)CC3 the results were Pf apPOL block -2 and mHTT CaM bind 74*.
Screening O=C1c2cccnc2C(=O)N1c1ccc(N2C(=O)c3cccnc3C2=O)c(Cl)c1 returned Pf apPOL block 0 and mHTT CaM bind 63*.
For C(=N\N1CCN(C2c3ccccc3-c3ccccc32)CC1)/c1cccc2ccccc12 the results were mHTT CaM bind inactive.
For CCC(=O)N1CCc2c(C(=O)NC3CC3)cccc21 the results were Pf apPOL block -4 and mHTT CaM bind -4.
Screening O=C(NCCC1CCN(S(=O)(=O)c2ccc(F)cc2)CC1)Nc1ccccc1 returned Pf apPOL block -2 and mHTT CaM bind 29.
Screening Cc1ccc(S(=O)(=O)N(c2ccc(Cl)cc2)C(F)F)cc1 returned Pf apPOL block -7 and mHTT CaM bind -73.
CCn1nc(CNC(=O)c2cncc(Br)c2)c2ccccc21 was read as Pf apPOL block -4 and mHTT CaM bind 1.
`Brc1ccc(CN2CCN(Cc3ccc4c(c3)OCO4)CC2)o1` gave Pf apPOL block 6 and mHTT CaM bind 6.
Screening COc1ccc(Cl)cc1NC(=O)CN1CCc2ccccc2C1C(=O)N1CCCCC1 (configuration not stated) returned Pf apPOL block -4 and mHTT CaM bind 64*.
Screening O=C(NCc1ccc(Cl)c(Cl)c1)c1ccc([N+](=O)[O-])cc1Cl returned Pf apPOL block 0 and mHTT CaM bind 6.
Cc1cc(C)c(C(=O)Nc2c(C)cc(C)cc2Cl)c(C)c1 was read as Pf apPOL block 4 and mHTT CaM bind -5.
Screening O=C(NCc1ccc(F)cc1)N1CCCC1c1nc(-c2ccccc2)no1 (configuration not stated) returned Pf apPOL block -1 and mHTT CaM bind -1.
Screening CCCC[C@H]1[C@@H]2C[C@H]([C@H]3CCCCN31)[C@H](OC(=O)NCCCc1ccccc1)C2 returned Pf apPOL block -4 and mHTT CaM bind -2.
For COc1ccccc1OCCOc1ccc([N+](=O)[O-])cc1/C=C1/C(=O)N(c2ccccc2)N=C1C the results were Pf apPOL block 11 and mHTT CaM bind 4.
For CCCC(=O)NC(c1cccc(F)c1)c1ccc2cccnc2c1O (configuration not stated) the results were Pf apPOL block 2 and mHTT CaM bind 100*.
For COc1ccc(-c2cn3ccn(-c4cc(C)c(Cl)cc4OC)c(=O)c3n2)cc1 the results were Pf apPOL block -5 and mHTT CaM bind -1.
For CN(C)CC1CN(C(=O)CCc2ccccc2)CC12CCOCC2 (configuration not stated) the results were Pf apPOL block -2 and mHTT CaM bind -3.
For CCOc1ccccc1NC(=O)c1cc2n(n1)CCCN(Cc1ccc(F)cc1)C2=O the results were Pf apPOL block 9 and mHTT CaM bind 2.
